Results taken from the supplement of paper PMC13380429.
A number with no mark means an inactive call.

Tested on: Vero E6 infected with SARS-CoV-2
Assay: inhibition of SARS-CoV-2 cytopathic effect; higher = more antiviral protection, active = above 15
Conditions: 48 h

SMILES	inhibition of SARS-CoV-2 cytopathic effect (1 nM)	inhibition of SARS-CoV-2 cytopathic effect (8.33 nM)	inhibition of SARS-CoV-2 cytopathic effect (100 nM)	inhibition of SARS-CoV-2 cytopathic effect (833.33 nM)	inhibition of SARS-CoV-2 cytopathic effect (10000 nM)
Cc1oc2nc3c(c(NC(=O)CN4CCCC4=O)c2c1C)CCCC3	0.92%	-2.29%	-0.3%	-0.97%	0.5%
Cc1cnc(C(=O)NCCc2ccc(S(=O)(=O)NC(=O)NC3CCCCC3)cc2)cn1 [glipizide]	-3.14%	-1.53%	-0.68%	-1.78%	0.54%
CC(C)c1nnc(-c2ccc(-c3ccccc3)nc2)n1-c1cccc2nonc12	-5.81%	-4.31%	-0.24%	0.55%	-1.7%
C1CCC(C(CC2CCCCN2)C2CCCCC2)CC1 (stereo not given) [perhexiline]	0.59%	4.47%	2.39%	0.87%	48.5% (active)
COc1cc(O)c(C(=O)c2ccccc2)cc1S(=O)(=O)O [sulisobenzone]	1.82%	1.76%	-0.05%	-2.93%	1.98%
N=C(Nc1ccccc1)Nc1ccccc1 [diphenylguanidine]	-3.55%	-2.37%	-2.77%	-0.58%	2.16%
c1coc(CNc2ncnc3[nH]cnc23)c1 [kinetin]	-0.75%	1.25%	1.35%	3.24%	2.8%
CO[C@H]1C[C@H](O[C@H]2[C@H](C)O[C@@H](O[C@@H]3/C(C)=C/C[C@@H]4C[C@@H](C[C@]5(C=C[C@H](C)[C@@H](C6CCCCC6)O5)O4)OC(=O)[C@@H]4C=C(C)[C@@H](O)[C@H]5OC/C(=C\C=C\[C@@H]3C)[C@]54O)C[C@@H]2OC)O[C@@H](C)[C@@H]1O [doramectin]	0.81%	1.22%	1.24%	0.55%	2.69%
Cn1ccc2cc3c(cc21)CCN3C(=O)Nc1cccnc1	1.1%	0.1%	1.8%	0.79%	2.05%
O=C(O)C1=CCNCC1 [isoguvacine]	0.65%	0.98%	0.98%	3.23%	2.12%
NC(=O)C1=CN([C@@H]2O[C@H](COP(=O)(O)OP(=O)(O)OC[C@H]3O[C@@H](n4cnc5c(N)ncnc54)[C@H](O)[C@@H]3O)[C@@H](O)[C@H]2O)C=CC1 [coenzyme-I]	-3.2%	-4.29%	1.16%	1.03%	1.66%
COc1ccc2c(c1)C(C(=O)N(Cc1ccc(N(C)C)cc1)c1ccc(C(C)C)cc1)CCC2 (stereo not given)	-2.02%	0.34%	3.26%	1.87%	-3.29%
CN1CCC(Nc2ncc3ncnc(Nc4ccc(F)c(Cl)c4)c3n2)CC1	0.68%	1.23%	-4.55%	-7.55%	-2.79%
COc1ccc(C[C@H]2NC[C@H](O)[C@H]2OC(C)=O)cc1 [anisomycin]	3.91%	6%	44.2% (active)	7.95%	-30.6%
Cn1c([N+](=O)[O-])cnc1COC(N)=O [ronidazole]	2.87%	0.97%	1.04%	2.17%	2.12%
C[C@]12C=CC(=O)C=C1CC[C@@H]1[C@@H]2C(=O)C[C@@]2(C)[C@H]1CC[C@]2(O)C(=O)CO [prednisone]	-1.14%	-0.26%	-3.03%	-1.05%	1.02%
CCOC(=O)[N-]c1c[n+](N2CCOCC2)no1 [molsidomine]	-0.39%	1.12%	2.15%	1.58%	-0.19%
CN[C@@H]1[C@@H](O)[C@@H](O[C@@H]2[C@@H](O)[C@H](O[C@H]3O[C@H](CN)[C@@H](O)[C@H](O)[C@H]3O)[C@@H](N)C[C@H]2NC(=O)[C@@H](O)CN)OC[C@]1(C)O [isepamicin]	-2.06%	1%	3.72%	-1.29%	-1.06%
CCCCNc1ccc(C(=O)OCCN(C)C)cc1 [tetracaine]	2.75%	-1.31%	-0.22%	-2.39%	0.71%
